Hits are enriched below; roughly 3.7% of the tested compounds scored in any of these assays.
PfHsp90 set2: growth inhibition of yeast expressing Plasmodium Hsp90; S. cerevisiae expressing PfHsp90, BacTiter-Glo ATP, 48 h; yeast lacking PDR1 and PDR3 efflux regulators; inhibition, % at 9.4 µM; 0.32% of 310,000 active;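 active means every replicate shows inhibition above about 80%, whatever the replicate mean, limit read from the data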;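 further: 0% = DMSO neutral controls and 100% = 20 µM radicicol positive controls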
tim23-1 inh: tim23-1 yeast growth inhibition; S. cerevisiae tim23-1 growth, BacTiter-Glo luminescence, 24 h; inhibition, % at 20 µM; 1.3% of 330,000 active; AID 463212;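 active means growth inhibition of the mutant yeast at or above 50%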;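 further: temperature-sensitive mutant grown at 25 °C; plate controls were DMSO-treated mutant yeast for no effect and medium wells lacking yeast for full effect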
tim10-1 inh: tim10-1 yeast growth inhibition. S. cerevisiae tim10-1 ts strain growth, BacTiter-Glo, 24 h. inhibition, % at 20 µM. 2.2% of 330,000 active. AID 463190;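 active means inhibition of at least 40%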;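 further: mutant grown at 25 °C; 0% = DMSO wells with yeast and 100% = wells holding no yeast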
V-ATPase pHluor: regulators of yeast V-ATPase proton transport; S. cerevisiae, pHLuorin cytosolic pH fluorescence; 0.37% of 350,000 active; response, % at 10 µM; in the data active means response mostly above about 7.3%, no sharp cut-off; inactive means mostly below about 5.4%; further: actives read high
TIM10 inh: growth inhibitors of TIM10 yeast strain. inhibition, % at 10 µM. 1.4% of 330,000 active. AID 463195. S. cerevisiae TIM10 strain growth, BacTiter-Glo luminescence, 24 h;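 active means inhibition of 40% or more at the single tested concentration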;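 further: wild-type TIM10 isogenic control strain grown at permissive 25 °C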
tim10-1 confirm: confirmation of tim10-1 mutant yeast growth inhibitors | shares compounds with tim10-1 inh | S. cerevisiae tim10-1 ts strain growth, BacTiter-Glo, 24 h | inhibition, % at 20 µM | 56% of 7,400 active | AID 463213;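 active means inhibition of yeast growth at or above a set limit in either of two repeat tests at 20 µM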;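 further: tim10-1 mutant grown at permissive 25 °C to find synthetic lethal compounds; 0% = DMSO yeast wells and 100% = medium wells without yeast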
TIM10 conf: TIM10 yeast growth inhibition, confirmed; shares compounds with TIM10 inh; S. cerevisiae tim10 strain growth, BacTiter-Glo luminescence, 24 h; inhibition, % at 10 µM; 63% of 4,600 active;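 active means inhibition of yeast growth at or above a set limit in either of two replicates at 10 µM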;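 further: this counterscreen used the strain with wild-type TIM10; 0% = yeast with DMSO and 100% = medium wells lacking yeast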
* hit, by the source's call; nt = no result shown.

SMILES	PfHsp90 set2	tim23-1 inh	tim10-1 inh	V-ATPase pHluor	TIM10 inh	tim10-1 confirm	TIM10 conf
COc1cccc(C(=O)O/N=C(\N)c2ccc([N+](=O)[O-])cc2)c1	25.9	1.3	26.5	-3.0	-4.4	nt	nt
CCN(CC)c1ccc(-n2cc3c(=O)n(C)c(=O)n(C)c3c2)cc1	1.5	49.5	40.0*	-0.7	45.7*	31.0*	-3.1
Cc1csc(CN(C)C(=O)CC2C(=O)NCCN2Cc2ccccc2C)n1 (configuration not stated)	nt	nt	nt	2.0	nt	nt	nt
CC/C(=N\NC(=S)Nc1cccc(C)c1)c1ccccc1	-30.9	41.6	59.9*	-2.2	47.6*	38.7*	53.5*
O=C(O)c1cccc(N2C(=O)C=CC2=O)c1	nt	nt	nt	1.1	nt	nt	nt
COc1ccc(/C(O)=C2/C(=O)C(=O)N(CCCN3CCOCC3)C2c2ccc(Cl)cc2)cc1 (configuration not stated)	nt	nt	nt	2.8	nt	nt	nt
COc1ccc(Nc2nc(N)nc(CSC(=S)N3CCCCC3)n2)cc1	-4.8	25.1	37.1	2.4	34.9	nt	nt
CCc1ccc(NC(=O)c2noc(C(C)C)c2[N+](=O)[O-])cc1	-26.6	41.9	52.0*	-2.4	46.4*	44.1*	32.7*
c1ccc(Cn2cc(CNc3ccccc3)nn2)cc1	5.8	10.0	6.6	0.3	2.9	nt	nt
COc1ccc2c(c1)/C(=C/c1cc(OC)c(OC)c(OC)c1)C(=O)N2	-7.2	nt	nt	-2.5	nt	nt	nt
C[C@H](CO)N1C[C@H](C)[C@H](CN(C)C(=O)Nc2cccc(C(F)(F)F)c2)OCc2cnnn2CCCC1=O	nt	nt	nt	-1.3	nt	nt	nt
COc1ccc(CN2C(=O)C(CC(=O)NCC3CCCCC3)CC(C(=O)N(C)C)=C2C)cc1 (configuration not stated)	nt	nt	nt	-0.1	nt	nt	nt
Cc1nc(C)c(-c2csc(Nc3cccc(O)c3)n2)s1	-6.1	24.0	44.4*	-0.7	48.1*	24.6	31.1*
COc1cccc(NC2=C(NCCO)C(=O)c3ccccc3C2=O)c1	-0.3	24.6	14.2	0.0	14.0	nt	nt
CCN(CC)CCN(C(=O)c1ccc(S(=O)(=O)N(C)C2CCCCC2)cc1)c1nc2ccc(OC)cc2s1	0.2	41.9	58.5*	-2.7	48.0*	42.5*	37.8*
CCOC(=O)c1c(N2C(=O)C=CC2=O)sc(C)c1C	153.9*	19.5	47.2*	4.1	76.9*	44.2*	72.2*
Cc1nn(CC(=O)N2CCN(c3ccccn3)CC2)c(=O)c2cc3sccc3n12	16.6	-1.0	3.0	1.4	-5.4	nt	nt
C/C(=N/NC(=S)Nc1cccc(C)c1)c1cccc([N+](=O)[O-])c1	-12.9	35.9	51.9*	-1.3	49.4*	42.8*	40.6*
CCOC(=O)c1ccc(NS(=O)(=O)c2ccc(SC)cc2)cc1	-22.4	43.1	40.8*	-2.1	40.3*	38.3*	10.9
CCOC(=O)Cc1nnc(NC(=O)CSc2ncc(-c3ccccc3)nn2)s1	-0.1	19.6	13.8	5.4	1.4	nt	nt
COc1ccc(OC)c(C2C=C(C34CC5CC(CC(C5)C3)C4)NC(=S)N2)c1 (configuration not stated)	-23.6	35.7	46.7*	-1.4	40.6*	24.6	-3.6
CC(=O)c1ccc(N2CCN(S(=O)(=O)c3cc4c(cc3C)NC(=O)CO4)CC2)cc1	6.6	12.3	15.4	-5.8	-1.9	nt	nt
CC(C)Oc1cccc(C(=O)C2CCCN(C(=O)c3cncs3)C2)c1 (configuration not stated)	-8.6	5.4	18.2	6.0	-4.3	nt	nt
CCNC(=O)COc1ccc(OCc2ccccc2)cc1	-11.8	3.6	9.6	5.0	-3.5	nt	nt
O=C(CN1C(=O)COc2ccccc21)Nc1ccc(N2CCOCC2)cc1	-6.4	3.5	-11.8	4.3	14.2	nt	nt
SMILES	PfHsp90 set2	tim23-1 inh	tim10-1 inh	V-ATPase pHluor	TIM10 inh	tim10-1 confirm	TIM10 conf
Cc1ccc(C2Oc3ccccc3C3=C2C(c2cccs2)n2ncnc2N3)cc1 (configuration not stated)	-27.6	48.5	41.5*	-0.8	45.3*	26.2	16.0
O=C(Nc1ccc(Cl)c(Cl)c1)C1CCN(C(=O)c2ccco2)CC1	nt	11.6	33.7	3.7	13.6	nt	nt
O=C(/C=C/c1cccc(Cl)c1)c1nc2ccccc2[nH]1	65.0	15.2	50.1*	-2.1	57.8*	40.7*	62.8*
COCOc1ccc(C=O)c(O)c1	4.6	12.9	3.9	0.8	-6.7	nt	nt
CCOc1cc(C(=O)O/N=C(\N)c2ccc([N+](=O)[O-])cc2)cc(OCC)c1OCC	-14.9	15.8	60.6*	0.1	45.8*	48.5*	42.0*
CC(=O)Nc1ccc(C(=O)OCc2ccccc2Cl)cc1	-20.2	36.4	53.9*	nt	42.5*	26.0	34.4*
CCOC(=O)C1CCN(C(=O)c2cc3cc4cc(OC)ccc4nc3o2)CC1	-23.7	-8.2	47.6*	1.8	52.6*	51.0*	-5.5
CCOc1ccc(C(=O)N2CCN(c3cccc(C)c3C)CC2)cc1	nt	43.4	45.2*	0.4	42.3*	32.6*	32.5*
CC(C)NC(=O)Nc1ccc2c(c1)C(=O)N([C@H](C)CO)C[C@H](C)[C@@H](CN(C)S(=O)(=O)c1cn(C)cn1)O2	7.6	-1.3	-4.4	-2.5	-4.1	nt	nt
O=C(NC1CCCC1)c1cc(COc2ccc3ncccc3c2)on1	-9.5	-1.2	-13.5	4.4	-6.7	nt	nt
O=C(NC12CC3CC(CC(C3)C1)C2)c1ccc(-c2cccc(Cl)c2)o1	29.6	47.3	47.3*	-1.8	46.7*	35.6*	-17.5
CC(CO)NS(=O)(=O)c1cc(Cl)ccc1F (configuration not stated)	nt	nt	nt	3.7	nt	nt	nt
CC1C/C(=N\NC(=S)NCc2ccccc2)CC(C)(C)C1 (configuration not stated)	-0.9	48.1	58.1*	6.1	54.0*	47.9*	45.1*
CCOc1ccc(S(=O)(=O)NCCC(=O)NCc2ccncc2)cc1	nt	-1.5	-0.9	-5.4	-0.4	nt	nt
O=C(CC12CC3CC(CC(C3)C1)C2)NCC(=O)OCc1cc(=O)oc2ccc3ccccc3c12	-39.2	8.9	41.4*	-2.3	43.9*	26.1	25.6
CCn1c(C)c(/C=N/Nc2nc3ccccc3s2)c2ccccc21	nt	20.8	48.2*	-0.8	42.5*	25.2	27.3
O=S(=O)(Nc1ccccc1)c1ccc(Oc2ncc(C(F)(F)F)cc2Cl)cc1	8.6	25.0	48.8*	-1.8	49.2*	46.3*	51.0*
NC1=NC(=O)C(Cc2ccc(Br)cc2)S1 (configuration not stated)	-23.2	1.7	-6.4	1.9	0.3	nt	nt
Cc1nn(C(C)(C)C)c(OC(=O)c2ccco2)c1Sc1ccccc1	-16.2	43.9	49.3*	2.7	46.9*	38.6*	46.1*
COC(C/C=C/C(=O)[C@H](C)OCc1ccccc1)OC	-31.3	47.1	51.7*	-3.6	45.7*	47.7*	46.1*

High-throughput results: PubChem, several laboratories
